# In PubChem BioAssay (EPA / NIEHS):
# “And” between values parts separate entries of the source, which are not always exact repeats. Equal values may be shown once. Records with an inconclusive call do not appear. The source made the active and inactive calls. How the source made its calls: active means hit-call score of the fitted dose curve at least 0.9, where 1 is the maximum; inconclusive means response in the unintended direction; inactive means score below 0.9.
# Assays:
# [1] = molecular target: Nuclear receptor subfamily 1 group I member 2 (Mus musculus) (UniProt O54915); assay: ATG_mPXR_XSP1: Attagene TRANS-FACTORIAL Multi-Species (XSP1) HepG2 Assay for mouse Pregnane X Receptor (PXR) (AID 2283803)
# Summary of the method: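 Transiently transfected HepG2 cells expressing a receptor-Gal4 chimera drive a GAL4-UAS reporter; 3 nM 6-alpha-fluorotestosterone included. Reporter mRNA read 24 h post-dose by RT-PCR and capillary electrophoresis; gain of signal relative to DMSO.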
# [2] = molecular target: zebrafish Thyroid Hormone Receptor alpha (TRa), thraa (gene 30670) (UniProt Q98867); assay: ATG_zfTRa_XSP1: Attagene TRANS-FACTORIAL Multi-Species (XSP1) HepG2 Assay for zebrafish Thyroid Hormone Receptor alpha (TRa) (AID 2283807)
# Summary of the method: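 HepG2 cells transiently transfected with GAL4-UAS reporter units including a zebrafish TRa–Gal4 chimera, dosed 24 h with 3 nM 6-alpha-fluorotestosterone present. Reporter mRNA quantified by RT-PCR and capillary electrophoresis; gain versus DMSO.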
# [3] = molecular target: human Thyroid hormone Receptor beta (TRb), THRB (gene 7068) (UniProt P10828); assay: ATG_hTRb_XSP1: Attagene TRANS-FACTORIAL Multi-Species (XSP1) HepG2 Assay for human Thyroid hormone Receptor beta (TRb) (AID 2283808)
# Summary of the method: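 HepG2 cells transiently transfected with reporter units driving GAL4-UAS reporters for chimeric NR-Gal4 proteins; 24 h chemical exposure with 3 nM 6-alpha-fluorotestosterone present. Reporter mRNA quantified by RT-PCR and capillary electrophoresis, gain of signal versus DMSO.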
# [4] = molecular target: zebrafish Thyroid Hormone Receptor beta (TRb), thrb (gene 30607) (UniProt Q9PVE4); assay: ATG_zfTRb_XSP1: Attagene TRANS-FACTORIAL Multi-Species (XSP1) HepG2 Assay for zebrafish Thyroid Hormone Receptor beta (TRb) (AID 2283809)
# Summary of the method: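 HepG2 cells transiently transfected with multiplexed GAL4-UAS reporter units expressing chimeric zebrafish TRb–Gal4. Dosed 24 h with 3 nM 6-alpha-fluorotestosterone present; reporter mRNA measured by RT-PCR, HpaI digestion and capillary electrophoresis; gain of signal versus DMSO.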
# [5] = ATG_XTT_Cytotoxicity_XSP1: Cytotoxicity Assessment in the Attagene TRANS-FACTORIAL Multi-Species (XSP1) HepG2 Assay (AID 2283810)
# Summary of the method: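 XTT viability readout taken at 24 hours post-dosing in HepG2 liver cells co-treated with 3 nM 6-alpha-fluorotestosterone. Signal loss relative to DMSO controls reflects cytotoxicity.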
# [6] = ATG_M_06_XSP2: Attagene TRANS-FACTORIAL Multi-Species (XSP2) HepG2 Assay for M06 Transcription Factor (Internal Marker) (AID 2283811);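 further: internal background marker reporter mRNA measured by RT-PCR and capillary electrophoresis; hits are increases in signal above the DMSO baseline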
# Summary of the method: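 HepG2 cells transiently transfected with GAL4-UAS multi-reporter constructs, dosed 24 h with 3 nM 6-alpha-fluorotestosterone plus 1.5 nM norgestrel present to stimulate androgen receptor. Reporter mRNA quantified by RT-PCR, 6-FAM labelling, HpaI digestion and capillary electrophoresis; gain-of-signal fitted versus DMSO baseline.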
# [7] = molecular target: Estrogen receptor beta (Homo sapiens) (UniProt Q92731); assay: ATG_hERb_XSP2: Attagene TRANS-FACTORIAL Multi-Species (XSP2) HepG2 Assay for human Estrogen Receptor (ERb) (AID 2283813);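 further: actives raise reporter mRNA above DMSO so AC50 reflects agonist induction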
# Summary of the method: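 HepG2 cells transiently transfected with GAL4-UAS reporter units and chimeric human ERb-Gal4, 24 h exposure. Reporter mRNA quantified by RT-PCR with FAM labelling, HpaI digestion and capillary electrophoresis; gain of signal versus DMSO.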
# [8] = tested on: turtle Thyroid Hormone Receptor, alpha (TRa), gene 101949057; assay: ATG_trTRa_XSP1: Attagene TRANS-FACTORIAL Multi-Species (XSP1) HepG2 Assay for turtle Thyroid Hormone Receptor, alpha (TRa) (AID 2283806)
# Summary of the method: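 HepG2 cells transiently transfected with GAL4-UAS reporter units and chimeric receptor-Gal4 constructs, with 3 nM 6-alpha-fluorotestosterone present. Reporter mRNA was quantified 24 h after dosing by RT-PCR, 6-FAM labelling and capillary electrophoresis; gain of signal versus DMSO.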
# [9] = tested on: turtle Estrogen Receptor (ERa), gene 101933533; assay: ATG_trERa_XSP2: Attagene TRANS-FACTORIAL Multi-Species (XSP2) HepG2 Assay for turtle Estrogen Receptor (ERa) (AID 2283812);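 further: human HepG2 liver cells transiently expressing turtle ERa-Gal4 chimeric receptor; actives raise reporter signal above DMSO so AC50 reflects agonist activity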
# Summary of the method: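 HepG2 cells transiently transfected with GAL4-UAS reporter units expressing turtle ERa-Gal4 chimera. Reporter mRNA measured after 24 h dosing by RT-PCR, fluorescent labelling and capillary electrophoresis; gain of signal fitted versus DMSO.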
# [10] = molecular target: GAL4 Transcription Factor (Internal Marker), GAL4 (gene 855828) (UniProt P04386); assay: ATG_GAL4_XSP2: Attagene TRANS-FACTORIAL Multi-Species (XSP2) HepG2 Assay for GAL4 Transcription Factor (Internal Marker) (AID 2283814);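 further: GAL4 reporter mRNA background control in MRTU transfected cells not a receptor target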
# Summary of the method: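 HepG2 cells transiently transfected with GAL4-UAS reporter units, stimulated with 3 nM 6-alpha-fluorotestosterone plus 1.5 nM norgestrel, dosed 24 h. Reporter mRNA by RT-PCR/capillary electrophoresis; gain-of-signal fit versus DMSO, background control.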
# Sequence of GAL4 Transcription Factor (Internal Marker), GAL4 (gene 855828) (P04386 whole entry, looked up, the tested form may be a part): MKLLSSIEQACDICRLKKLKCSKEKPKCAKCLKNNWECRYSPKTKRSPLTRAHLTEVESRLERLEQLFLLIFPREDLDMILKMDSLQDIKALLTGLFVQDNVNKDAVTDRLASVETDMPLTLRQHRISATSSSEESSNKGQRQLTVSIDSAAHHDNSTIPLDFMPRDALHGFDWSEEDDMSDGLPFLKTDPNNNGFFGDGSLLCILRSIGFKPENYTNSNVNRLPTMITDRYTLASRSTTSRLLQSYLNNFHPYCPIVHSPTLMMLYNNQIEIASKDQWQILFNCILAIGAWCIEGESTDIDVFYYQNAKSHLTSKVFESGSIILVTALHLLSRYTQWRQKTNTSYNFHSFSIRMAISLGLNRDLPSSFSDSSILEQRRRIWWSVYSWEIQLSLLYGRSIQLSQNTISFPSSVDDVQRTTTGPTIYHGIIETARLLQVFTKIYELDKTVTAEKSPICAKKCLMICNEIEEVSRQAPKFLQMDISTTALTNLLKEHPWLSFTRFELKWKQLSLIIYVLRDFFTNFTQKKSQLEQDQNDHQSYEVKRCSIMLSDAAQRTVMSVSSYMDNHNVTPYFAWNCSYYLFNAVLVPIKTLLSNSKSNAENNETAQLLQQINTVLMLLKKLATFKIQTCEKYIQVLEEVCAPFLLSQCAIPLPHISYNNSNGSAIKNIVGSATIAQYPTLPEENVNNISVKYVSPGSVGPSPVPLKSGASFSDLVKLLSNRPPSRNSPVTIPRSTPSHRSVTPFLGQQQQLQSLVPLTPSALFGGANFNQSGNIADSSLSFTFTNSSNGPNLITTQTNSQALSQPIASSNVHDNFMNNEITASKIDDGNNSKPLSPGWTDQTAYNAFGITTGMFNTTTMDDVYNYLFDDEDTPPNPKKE
# Sequence of human Thyroid hormone Receptor beta (TRb), THRB (gene 7068) (P10828 whole entry, looked up, the tested form may be a part): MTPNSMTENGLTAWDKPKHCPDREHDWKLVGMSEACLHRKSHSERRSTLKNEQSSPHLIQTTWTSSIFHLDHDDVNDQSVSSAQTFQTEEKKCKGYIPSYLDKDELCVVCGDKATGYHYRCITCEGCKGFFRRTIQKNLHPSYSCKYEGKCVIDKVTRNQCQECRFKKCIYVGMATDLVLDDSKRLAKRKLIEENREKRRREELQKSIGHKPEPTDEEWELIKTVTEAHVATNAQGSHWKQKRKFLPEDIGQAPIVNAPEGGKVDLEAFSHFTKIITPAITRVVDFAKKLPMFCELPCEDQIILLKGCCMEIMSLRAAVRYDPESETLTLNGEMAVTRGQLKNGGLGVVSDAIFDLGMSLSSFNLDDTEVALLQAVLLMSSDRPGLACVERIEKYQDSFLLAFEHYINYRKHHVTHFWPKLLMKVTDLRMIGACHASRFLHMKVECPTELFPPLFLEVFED
# Sequence of zebrafish Thyroid Hormone Receptor beta (TRb), thrb (gene 30607) (Q9PVE4 whole entry, looked up, the tested form may be a part): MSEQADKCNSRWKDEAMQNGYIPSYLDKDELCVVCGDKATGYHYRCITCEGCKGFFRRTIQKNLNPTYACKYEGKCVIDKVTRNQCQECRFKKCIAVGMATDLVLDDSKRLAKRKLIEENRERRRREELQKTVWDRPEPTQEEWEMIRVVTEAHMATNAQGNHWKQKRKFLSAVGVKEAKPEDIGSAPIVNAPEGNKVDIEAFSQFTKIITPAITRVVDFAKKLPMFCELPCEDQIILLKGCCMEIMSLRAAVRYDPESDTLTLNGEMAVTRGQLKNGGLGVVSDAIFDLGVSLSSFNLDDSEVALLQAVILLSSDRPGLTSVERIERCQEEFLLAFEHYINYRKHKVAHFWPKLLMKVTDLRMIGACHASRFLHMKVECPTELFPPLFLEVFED
# Sequence of Nuclear receptor subfamily 1 group I member 2 (Mus musculus) (O54915 whole entry, looked up, the tested form may be a part): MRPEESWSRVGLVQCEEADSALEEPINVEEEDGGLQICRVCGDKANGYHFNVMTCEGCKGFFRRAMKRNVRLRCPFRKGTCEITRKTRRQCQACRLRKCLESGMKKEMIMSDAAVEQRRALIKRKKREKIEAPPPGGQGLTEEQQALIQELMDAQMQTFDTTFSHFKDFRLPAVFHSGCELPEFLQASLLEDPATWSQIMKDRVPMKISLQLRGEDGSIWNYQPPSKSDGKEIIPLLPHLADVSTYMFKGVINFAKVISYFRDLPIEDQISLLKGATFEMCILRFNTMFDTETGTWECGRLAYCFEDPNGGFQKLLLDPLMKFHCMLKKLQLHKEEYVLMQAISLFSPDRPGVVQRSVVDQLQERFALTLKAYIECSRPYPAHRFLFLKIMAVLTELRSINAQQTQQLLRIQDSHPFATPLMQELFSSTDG
# Sequence of Estrogen receptor beta (Homo sapiens) (Q92731 whole entry, looked up, the tested form may be a part): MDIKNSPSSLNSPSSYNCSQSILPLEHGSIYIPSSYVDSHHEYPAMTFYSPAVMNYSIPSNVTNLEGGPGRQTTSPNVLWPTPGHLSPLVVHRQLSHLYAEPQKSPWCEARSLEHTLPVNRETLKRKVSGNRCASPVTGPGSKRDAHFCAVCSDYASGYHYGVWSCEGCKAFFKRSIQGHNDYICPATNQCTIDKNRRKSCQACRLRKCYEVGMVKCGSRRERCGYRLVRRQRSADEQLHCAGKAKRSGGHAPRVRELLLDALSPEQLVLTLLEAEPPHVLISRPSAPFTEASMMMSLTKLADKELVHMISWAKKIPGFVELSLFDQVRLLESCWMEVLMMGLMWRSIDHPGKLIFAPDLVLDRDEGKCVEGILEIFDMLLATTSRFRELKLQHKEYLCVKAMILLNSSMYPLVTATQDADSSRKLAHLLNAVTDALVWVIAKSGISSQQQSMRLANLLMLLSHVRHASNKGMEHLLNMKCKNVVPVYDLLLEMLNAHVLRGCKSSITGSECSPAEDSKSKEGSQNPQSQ
# Sequence of zebrafish Thyroid Hormone Receptor alpha (TRa), thraa (gene 30670) (Q98867 whole entry, looked up, the tested form may be a part): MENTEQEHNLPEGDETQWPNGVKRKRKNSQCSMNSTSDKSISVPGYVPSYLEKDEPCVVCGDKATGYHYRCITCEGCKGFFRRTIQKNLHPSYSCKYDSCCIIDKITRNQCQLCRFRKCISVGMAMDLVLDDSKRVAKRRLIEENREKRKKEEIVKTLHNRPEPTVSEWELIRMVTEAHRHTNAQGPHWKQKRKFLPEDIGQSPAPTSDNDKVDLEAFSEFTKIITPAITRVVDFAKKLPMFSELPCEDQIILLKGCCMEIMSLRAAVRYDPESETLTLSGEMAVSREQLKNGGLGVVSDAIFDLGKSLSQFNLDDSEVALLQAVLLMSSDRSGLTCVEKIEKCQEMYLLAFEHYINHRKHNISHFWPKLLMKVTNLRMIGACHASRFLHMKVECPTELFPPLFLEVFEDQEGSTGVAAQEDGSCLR
compound,measurement,setting,value
C#CCC1=C(C)C(OC(=O)C2C(C=C(C)C)C2(C)C)CC1=O (stereo unspecified),AC50,[1],320 nM (active)
same,outcome,[2],inactive
same,outcome,[3],inactive
same,outcome,[4],inactive
same,outcome,[5],inactive
same,outcome,[6],inactive
same,outcome,[7],inactive
C#CC(C)(C)NC(=O)c1cc(Cl)cc(Cl)c1,AC50,[1],13300 nM (active)
same,outcome,[8],inactive
same,outcome,[2],inactive
same,outcome,[3],inactive
same,outcome,[4],inactive
same,outcome,[6],inactive
same,outcome,[9],inactive
same,outcome,[10],inactive
Nc1c(Cl)cc([N+](=O)[O-])cc1Cl,outcome,[9],inactive
same,outcome,[7],inactive
same,outcome,[10],inactive
CCCOCC(=Nc1ccc(Cl)cc1C(F)(F)F)n1ccnc1,AC50,[1],201 nM (active)
same,outcome,[8],inactive
same,outcome,[2],inactive
same,outcome,[3],inactive
same,outcome,[4],inactive
same,AC50,[5],100 µM (active)
same,outcome,[6],inactive
same,outcome,[7],inactive
CCOP(=O)(NC(C)C)Oc1ccc(SC)c(C)c1 (stereo unspecified),outcome,[6],inactive
same,AC50,[9],100 µM (active) and 52.6 µM (active)
same,outcome,[7],inactive
same,outcome,[10],inactive
CCc1cccc(C)c1N(C(=O)CCl)C(C)COC (stereo unspecified),AC50,[1],3280 nM (active)
same,outcome,[8],inactive
same,outcome,[2],inactive
same,outcome,[4],inactive
same,outcome,[5],inactive
same,outcome,[6],inactive
same,outcome,[9],inactive
same,outcome,[7],inactive
same,outcome,[10],inactive
COc1ccc(C(=CC(=O)N2CCOCC2)c2ccc(Cl)cc2)cc1OC,outcome,[6],inactive
same,outcome,[9],inactive
same,outcome,[7],inactive
same,outcome,[10],inactive
CCC(=O)Nc1ccc(Cl)c(Cl)c1,outcome,[6],inactive
same,outcome,[9],inactive
CCOP(=S)(OCC)Oc1ccc2c(C)c(Cl)c(=O)oc2c1,AC50,[1],214 nM (active)
same,outcome,[8],inactive
same,outcome,[2],inactive
same,outcome,[4],inactive
same,outcome,[6],inactive
same,outcome,[9],inactive
same,outcome,[7],inactive
same,outcome,[10],inactive
CCC(CC)Nc1c([N+](=O)[O-])cc(C)c(C)c1[N+](=O)[O-],outcome,[6],inactive
same,AC50,[9],2.52 µM (active) and 1.7 µM (active)
same,outcome,[7],inactive
